# Assay results: PubChem BioAssay AID743445 (Broad Institute, 2014)
# The campaign covered roughly 310,000 compounds. About 1,700 (0.55%) were called active. Many of the other results were omitted from the sample, so actives are more common in it than they were. Unmarked numbers belong to inactive results. Cut-off read from the data, not from the text of the source: active = inhibition above about 50%; inactive = the rest.
# Molecular target: Histone-lysine N-methyltransferase NSD2 (Homo sapiens) (UniProt O96028)
# Assay: NSD2 histone methyltransferase inhibitors, primary screen, biochemical, AlphaScreen, single concentration, set 2 (AID 743445)
# Conditions: NSD2 peptide methylation, 120 min, at 12.5 µM, stronger effect = higher value
# Histone-lysine N-methyltransferase NSD2 (Homo sapiens), sequence (O96028 whole entry, looked up): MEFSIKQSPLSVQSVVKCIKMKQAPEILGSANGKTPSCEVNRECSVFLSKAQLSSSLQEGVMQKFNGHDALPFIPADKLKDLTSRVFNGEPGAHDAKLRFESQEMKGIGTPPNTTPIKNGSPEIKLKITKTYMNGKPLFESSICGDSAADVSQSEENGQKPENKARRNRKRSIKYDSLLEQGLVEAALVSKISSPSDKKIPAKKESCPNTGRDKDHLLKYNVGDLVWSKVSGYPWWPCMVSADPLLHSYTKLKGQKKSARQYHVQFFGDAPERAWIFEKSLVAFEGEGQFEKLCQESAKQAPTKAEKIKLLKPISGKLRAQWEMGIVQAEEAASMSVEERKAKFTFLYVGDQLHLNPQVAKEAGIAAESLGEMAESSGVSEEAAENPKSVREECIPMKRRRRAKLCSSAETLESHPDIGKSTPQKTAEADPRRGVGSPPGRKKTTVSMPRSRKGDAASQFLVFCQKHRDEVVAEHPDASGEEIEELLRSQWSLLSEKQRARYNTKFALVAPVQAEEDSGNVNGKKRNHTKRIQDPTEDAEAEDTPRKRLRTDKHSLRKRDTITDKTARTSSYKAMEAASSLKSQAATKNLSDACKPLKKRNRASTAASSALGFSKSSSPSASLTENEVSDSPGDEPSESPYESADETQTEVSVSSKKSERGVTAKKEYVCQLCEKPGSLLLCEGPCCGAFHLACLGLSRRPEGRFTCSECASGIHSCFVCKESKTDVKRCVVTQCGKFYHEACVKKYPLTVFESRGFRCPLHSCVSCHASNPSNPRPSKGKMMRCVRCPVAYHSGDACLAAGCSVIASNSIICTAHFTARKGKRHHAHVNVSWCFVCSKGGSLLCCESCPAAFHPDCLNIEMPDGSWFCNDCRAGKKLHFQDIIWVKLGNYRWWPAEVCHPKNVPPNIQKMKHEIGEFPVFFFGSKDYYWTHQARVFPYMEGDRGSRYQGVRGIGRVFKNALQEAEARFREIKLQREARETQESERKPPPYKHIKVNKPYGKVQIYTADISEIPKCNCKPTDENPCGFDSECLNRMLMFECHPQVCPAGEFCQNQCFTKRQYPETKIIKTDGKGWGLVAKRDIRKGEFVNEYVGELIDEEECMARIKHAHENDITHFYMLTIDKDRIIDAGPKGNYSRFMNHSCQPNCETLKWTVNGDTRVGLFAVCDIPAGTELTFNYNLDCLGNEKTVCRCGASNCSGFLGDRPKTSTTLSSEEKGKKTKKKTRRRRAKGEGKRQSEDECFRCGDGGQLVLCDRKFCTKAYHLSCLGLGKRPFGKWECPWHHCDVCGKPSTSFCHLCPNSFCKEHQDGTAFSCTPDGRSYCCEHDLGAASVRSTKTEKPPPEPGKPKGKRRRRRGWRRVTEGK
row,Compound,inhibition
1,CCCC(=O)N1CCC1(C)C(=O)NCc1ccc(C(C)C)cc1 (configuration not stated),0.789%
2,COc1ccc(CCc2nc(-c3cccs3)no2)cc1,-6.21%
3,O=C(Cc1ccccc1)NC(=S)Nc1ccc(N2CCCCC2)cc1,0.281%
4,Cc1ccc(-c2ccc(/C=N/NC(=O)CN3CCOCC3)o2)cc1[N+](=O)[O-],59.9% (active)
5,Cc1cccc(N2C(=O)c3cccnc3C2=O)c1,-1.99%
6,CCOc1cc(/C=C/C(=O)OCC(=O)NCCN2C(=O)CSC2=O)ccc1OCC(C)C,128% (active)
7,Cc1ccc(S(=O)(=O)N(C)C)cc1NC(=O)/C=C/c1cccs1,57.7% (active)
8,O=C(CNS(=O)(=O)c1ccccc1F)N1CCN(c2ccccn2)CC1,-3.13%
9,Cc1cc(=O)[nH]c(N/N=C/c2ccc3c(c2)OCCO3)n1,-3.07%
10,Cc1nn(-c2ccccc2)c(Cl)c1/C=C/C(=O)c1ccc(O)cc1,-0.695%
11,O=C(CSc1nnc(COc2ccccc2)n1Cc1ccco1)c1ccc2ccccc2c1,0.338%
12,O=C(Nc1ccccc1)N1CCN(Cc2nc3ccccc3c(=O)[nH]2)CC1,-3.56%
13,Cc1ccc(-c2nnc(SCC(=O)Nc3ccc(Oc4ccccc4)cc3)n2Cc2ccco2)cc1,0.417%
14,CCOC(=O)c1c(C)[nH]c2c1-c1ccccc1C(=O)C2=O,82.9% (active)
15,CC(=O)CC(CC(=O)NC1CCCCC1)c1ccccc1 (configuration not stated),-4.05%
16,O=C1Nc2ccccc2OC1CC(=O)N1CCCCCCC1 (configuration not stated),4.5%
17,CCN(CC)CCOc1ccc2c(c1)C(=NNC(=O)c1ccccn1)c1cc(OCCN(CC)CC)ccc1-2,64.6% (active)
18,Cc1c(NC(=O)Nc2ccccc2)cccc1[N+](=O)[O-],-2.18%
19,Cc1nc([N+](=O)[O-])cn1CC(=O)Nc1ccc(Cl)cc1,-0.868%

row,Compound,inhibition
1,CCOc1ccc(C(c2c(C)[nH][nH]c2=O)c2c(C)[nH][nH]c2=O)cc1OCC,10.6%
2,O=C(N/N=C/c1cccnc1)c1cc2ccccc2cc1O,4.16%
3,Nc1ccn([C@@H]2O[C@H](C(=O)N[C@H]3CCCCNC3=O)[C@@H](O)[C@H]2O)c(=O)n1,-3.79%
4,CC(=O)c1cccc(-c2cnc3c(NC=O)cc(-c4ccc(N5CCN(C)CC5)cc4)cn23)c1,2.68%
5,C=CCn1c2c(c3ccccc31)CCC2,1.47%
6,CCOc1ccccc1C(=O)Nc1cccc(C(=O)Nc2cc(C)ccn2)c1,1.28%
7,CCc1nc2ccc(C(=O)NCCNC(C)=O)cn2c1N(CC)Cc1cccc(Br)c1,1.25%
8,O=C(CSc1nnc(-c2cccc(Cl)c2)n1Cc1ccco1)Nc1ccc(OCc2ccccc2)cc1,-1.47%
9,COC(=O)C1=C(C)N(Cc2cccc(C(F)(F)F)c2)C(=NCc2ccccc2)NC1c1ccccc1C(F)(F)F (configuration not stated),-2.64%
10,O=C(NCc1ccco1)c1nc2ncccn2n1,-4.87%
11,Cn1c(=O)c2cc(NC(=O)NCCc3cccs3)ccc2n1Cc1cccc(C(F)(F)F)c1,0.114%
12,CCOc1ccccc1Nc1nnc(SCC(=O)Nc2cc(C)on2)s1,-5.24%
13,COC(=O)[C@H](Cc1ccccc1)NC(=O)Nc1ccc(OC)cc1,-1.09%
14,CC(C)NC(=O)C1(C)CCCCCN1C(=O)c1ccc(-c2ccccc2)cc1 (configuration not stated),-1.44%
15,O=C(CSc1nnc(-c2ccccn2)n1-c1ccc(Cl)cc1)Nc1ccccc1-c1ccccc1,-2.53%
16,O=C(Nc1cccnc1Cl)c1cc(-c2cccc(Cl)c2)on1,-7.36%
17,COc1ccc(OC)c(NC(=O)CCN2CCC(C)CC2)c1,0.958%
18,C(=N/Nc1cc(N2CCOCC2)nc(N2CCOCC2)n1)/c1ccccc1,50.1% (active)
19,Cc1ccc(S(=O)(=O)N(C)C)cc1NC(=O)COC(=O)/C=C/c1cccs1,0.889%

row,Compound,inhibition
1,CCc1nc2c(OCCOc3ccccc3)cccn2c1N(C)C(=O)c1ccc(OC)cc1,-0.87%
2,C=CCNC(=O)CCCOc1cccc(C)c1,-2.74%
3,C=CCc1cccc2cc(C(=O)OCC)c(=O)oc12,3.09%
4,C=CCn1c(=NC(=O)c2ccc(S(=O)(=O)N3CCCC3)cc2)sc2cc(NC(C)=O)ccc21,96.1% (active)
5,CCOc1ccc(Cl)cc1-c1cc(C(=O)NCc2cccs2)[nH]n1,0.509%
6,CCOC(=O)c1c(C)[nH]c(C)c1S(=O)(=O)N(C)CC(=O)Nc1ccccc1C,2.08%
7,CN(C)S(=O)(=O)c1cccc(C(=O)N/N=C\c2ccco2)c1,3.26%
8,COc1ccccc1N(C)S(=O)(=O)c1ccc(C(=O)NC2CCCCCC2)cc1,50.3% (active)
9,CCN1CCCC1Cn1cnc2c([nH]c3cc(OC)ccc32)c1=O (configuration not stated),-4.76%
10,O=C(CN1CCC(O)(c2ccccc2)CC1)Nc1ccc2c(c1)OCCO2,-3.29%
11,O=C(NCCCn1ccnc1)C1CCCN(S(=O)(=O)c2cc(Cl)ccc2Cl)C1 (configuration not stated),-2.69%
12,O=C(CSc1nnc(-c2ccccc2O)o1)NC1CCCCC1,55.7% (active)
13,O=C(CCS(=O)(=O)c1ccccc1)Nc1ccc(Cl)c(Cl)c1,-0.439%
14,CCOC(=O)c1c(C)[nH]c(C(=O)NCCN2CCOCC2)c1C,74.8% (active)
15,CC(C)Nc1nc(NCCOc2ccccc2Cl)c2sccc2n1,2.58%
16,Cc1ccnc(N2CCC(C(=O)NC3CCCCCC3)CC2)n1,90.5% (active)
17,CS(=O)(=O)N(CC(=O)NCc1ccco1)c1ccc2c(c1)OCO2,65.1% (active)
18,COc1ccc(S(=O)(=O)NC(C)C)cc1C(=O)NC1CCCCC1,0.027%
19,CCOc1ccccc1Nc1nnc(SCc2ccc(C(=O)OC)o2)s1,103% (active)
